# Test results reported in PubChem BioAssay (EPA / NIEHS).
# Several values for one entry are separate records, joined by “and”; a condition that tells them apart may be missing. Equal values may be shown once. A structure can be active in one record and inactive in another. Activity calls are given as the source filed them. The calls were made as follows: active = hit-call score of the fitted dose curve at least 0.9, where 1 is the maximum; inactive = score below 0.9.
# Columns and labels:
# [1] = read-out: Pselectin, SELP (gene 6403); assay: BSK_4H_Pselectin: BioMAP Diversity Plus: 4H Assay for Pselectin Biomarker Activity (AID 2283026); conditions: primary human endothelial cells (HUVEC); actives raise or lower the signal
# Outline: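 Primary human umbilical vein endothelial cells were exposed to test chemical for 24 h, then cell-surface P-selectin was quantified by ELISA. Activity was fitted bidirectionally against DMSO as negative control and baseline.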
# [2] = read-out: Human Leukocyte Antigen - DR isotype (HLADR), HLA-DRA (gene 3122); assay: BSK_BE3C_HLADR: BioMAP Diversity Plus: BE3C Assay for Human Leukocyte Antigen - DR isotype (HLADR) Biomarker Activity (AID 2283032); conditions: primary human bronchial epithelial cells; actives raise or lower the signal
# Outline: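 Human primary bronchial epithelial cells in the BE3C system were exposed to chemicals for 24 h, after which HLA-DR levels were quantified by ELISA. Activity was fitted bidirectionally, gain or loss of signal, against DMSO as negative control and baseline.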
# [3] = read-out: Vascular cell adhesion molecule 1 (VCAM1), VCAM1 (gene 7412); assay: BSK_4H_VCAM1: BioMAP Diversity Plus: 4H Assay for Vascular cell adhesion molecule 1 (VCAM1) Biomarker Activity (AID 2283033); conditions: primary human endothelial cells (HUVEC); actives raise or lower the signal;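 as to outcome: cell-surface VCAM-1 protein measured by ELISA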
# Outline: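 Primary human umbilical vein endothelial cells were exposed to chemicals for 24 h, after which VCAM-1 was quantified by ELISA. Responses were fitted bidirectionally against DMSO as negative control and activity baseline.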
# [4] = read-out: urokinase plasminogen activator (uPA), PLAU (gene 5328); assay: BSK_BE3C_uPA: BioMAP Diversity Plus: BE3C Assay for urokinase plasminogen activator (uPA) Biomarker Activity (AID 2283038); conditions: primary human bronchial epithelial cells; actives raise or lower the signal;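 as to outcome: uPA protein level quantified by ELISA in cell cultures; uPA read one day after compound addition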
# Outline: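 Human primary bronchial epithelial cells were exposed to chemical for 24 h, then uPA levels were measured by ELISA. Responses were fitted bidirectionally against DMSO as negative control and baseline. Parallel SRB staining of total protein gauged overt cytotoxicity.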
# [5] = read-out: Interleukin-6 (IL6), IL6 (gene 3569); assay: BSK_CASM3C_IL6: BioMAP Diversity Plus: CASM3C Assay for Interleukin-6 (IL6) Biomarker Activity for (AID 2283040); conditions: primary human coronary artery smooth muscle cells; actives raise or lower the signal
# [6] = read-out: Tissue Factor, F3 (gene 2152); assay: BSK_CASM3C_TissueFactor: BioMAP Diversity Plus: CASM3C Assay for Tissue Factor Biomarker Activity (AID 2283052); conditions: primary human coronary artery smooth muscle cells; actives raise or lower the signal;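 also: cell surface tissue factor protein level read by ELISA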
# [7] = read-out: Urokinase-type plasminogen activator receptor (uPAR), PLAUR (gene 5329); assay: BSK_CASM3C_uPAR: BioMAP Diversity Plus: CASM3C Assay for Urokinase-type plasminogen activator receptor (uPAR) Biomarker Activity (AID 2283054); conditions: primary human coronary artery smooth muscle cells; actives raise or lower the signal;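 also: cell-surface uPAR protein level quantified by ELISA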
# [8] = read-out: Collagen III, COL3A1 (gene 1281); assay: BSK_hDFCGF_CollagenIII: BioMAP Diversity Plus: hDFCGF Assay for Collagen III Biomarker Activity (AID 2283056); conditions: primary human foreskin fibroblasts; actives raise or lower the signal
# Outline: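 Human foreskin primary fibroblasts were exposed to test chemicals for 24 h, after which collagen III was quantified by ELISA. Activity was fitted bidirectionally against DMSO as negative control and baseline.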
# [9] = read-out: Epidermal growth factor receptor (EGFR), EGFR (gene 1956); assay: BSK_hDFCGF_EGFR: BioMAP Diversity Plus: hDFCGF Assay for Epidermal growth factor receptor (EGFR) Biomarker Activity (AID 2283057); conditions: primary human foreskin fibroblasts; actives raise or lower the signal
# Outline: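 Primary human foreskin fibroblasts were exposed to compound for 24 h, after which cell-surface EGFR was quantified by ELISA. Activity was fitted bidirectionally against the DMSO negative control as baseline.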
# [10] = read-out: Vascular cell adhesion molecule 1 (VCAM1), VCAM1 (gene 7412); assay: BSK_hDFCGF_VCAM1: BioMAP Diversity Plus: hDFCGF Assay for Vascular cell adhesion molecule 1 (VCAM1) Biomarker Activity (AID 2283065); conditions: primary human foreskin fibroblasts; actives raise or lower the signal;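 as to AC50: VCAM-1 protein level quantified by ELISA after 24 h chemical exposure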
# Outline: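 Primary human foreskin fibroblasts (hDFCGF system) were dosed with chemical and VCAM-1 was measured by ELISA 24 h later. Bidirectional curve fitting used DMSO as negative control and activity baseline.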
# [11] = read-out: CD40, CD40 (gene 958); assay: BSK_LPS_CD40: BioMAP Diversity Plus: LPS Assay for CD40 Biomarker Activity (AID 2283076); conditions: primary human HUVEC with PBMC; actives raise or lower the signal
# Outline: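 Primary human umbilical vein endothelial cells co-cultured with peripheral blood mononuclear cells, LPS-stimulated, were dosed with chemical and read 24 h later. CD40 levels were measured by ELISA and fitted bidirectionally against DMSO as negative control and baseline.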
# [12] = read-out: E-selectin (Homo sapiens) (UniProt P16581); assay: BSK_LPS_Eselectin: BioMAP Diversity Plus: LPS Assay for Eselectin Biomarker Activity (AID 2283077); conditions: primary human HUVEC with PBMC; actives raise or lower the signal
# Outline: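 Human umbilical vein endothelial cells co-cultured with peripheral blood mononuclear cells under LPS stimulation; E-selectin measured by ELISA 24 h after chemical dosing. Activity fitted bidirectionally against DMSO as negative control and baseline.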
# [13] = read-out: Monocyte Chemoattractant Protein-1 (MCP1), CCL2 (gene 6347); assay: BSK_LPS_MCP1: BioMAP Diversity Plus: LPS Assay for Monocyte Chemoattractant Protein-1 (MCP1) Biomarker Activity (AID 2283081); conditions: primary human HUVEC with PBMC; actives raise or lower the signal;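 as to AC50: secreted MCP-1 protein quantified by ELISA in culture supernatant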
# Outline: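 HUVEC plus PBMC co-culture (human primary cells, LPS system) exposed to test chemical for 24 h; MCP-1 measured by ELISA. Bidirectional curve fitting against DMSO baseline; parallel SRB total-protein staining flags overt cytotoxicity.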
# [14] = BSK_LPS_PGE2: BioMAP Diversity Plus: LPS Assay for Prostaglandin E2 (PGE2) Biomarker Activity (AID 2283082); conditions: primary human HUVEC with PBMC; actives raise or lower the signal;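 as to AC50: secreted prostaglandin E2 measured by ELISA in LPS-stimulated co-culture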
# Outline: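 HUVEC plus PBMC co-culture stimulated with LPS; secreted PGE2 quantified by ELISA 24 h after chemical dosing. Activity fitted bidirectionally against DMSO as negative control and baseline; parallel SRB total-protein staining served as cytotoxicity check.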
# [15] = read-out: Macrophage colony-stimulating factor (MCSF), CSF1 (gene 1435); assay: BSK_LPS_MCSF: BioMAP Diversity Plus: LPS Assay for Macrophage colony-stimulating factor (MCSF) Biomarker Activity (AID 2283083); conditions: primary human HUVEC with PBMC; actives raise or lower the signal
# Outline: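 Human umbilical vein endothelial cells co-cultured with peripheral blood mononuclear cells were exposed to compound for 24 h. M-CSF levels were measured by ELISA, and bidirectional curve fitting used DMSO as the negative control and baseline.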
# [16] = read-out: CD69, CD69 (gene 969); assay: BSK_SAg_CD69: BioMAP Diversity Plus: SAg Assay for CD69 Biomarker Activity (AID 2283089); conditions: primary human HUVEC with PBMC; actives raise or lower the signal;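 as to AC50: cell surface CD69 protein quantified by ELISA with fluorescence detection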
# Outline: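 ELISA, fluorescence read-out: CD69 on human umbilical vein endothelial cell + PBMC co-culture, 24 h post-dosing. Gain or loss of signal fitted bidirectionally against DMSO baseline.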
# [17] = BSK_SAg_PBMCCytotoxicity: PBMC Cytotoxicity Assessment in the BioMAP Diversity Plus: SAg Assay (AID 2283093); conditions: primary human HUVEC with PBMC;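 also: PBMC viability measured as Alamar Blue reduction fluorescence at 546/580 nm; fitted both ways against DMSO so a hit may be loss or gain of signal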;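 as to AC50: PBMC superantigen activated with SEB plus TSST-1 one hour after compound addition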
# Outline: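 HUVEC/PBMC co-culture; PBMC exposed to chemical 1 h before SEB and TSST-1 activation (20 ng/mL each), incubated 90 h, then Alamar Blue 6 h, fluorescence 546/580 nm. Bidirectional fit versus DMSO baseline.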
# [18] = ATG_Sox_CIS: Attagene CIS-FACTORIAL HepG2 Assay for human SRY-box transcription factor (SOX) (AID 2282960); conditions: HepG2 Attagene cis-factorial SOX reporter, mRNA; actives raise or lower the signal
# Outline: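 Endogenous factor activity in human liver HepG2 cells carrying transfected cis-regulated reporter units. RNA taken 24 h post-dose, reverse-transcribed, PCR-amplified and sized by capillary electrophoresis. Gain or loss of signal fitted relative to DMSO.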
# [19] = ATG_PXRE_CIS: Attagene CIS-FACTORIAL HepG2 Assay for human Pregnane X Receptor Element (PXRE) (AID 2282957); conditions: HepG2 Attagene CIS-FACTORIAL PXRE reporter, mRNA; actives raise or lower the signal
# Outline: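 HepG2 cells transiently transfected with cis-regulated multiple reporter transcription units; endogenous factor activity measured as reporter mRNA 24 h after dosing. RT-PCR, fluorescent primer extension, HpaI digestion, capillary electrophoresis; bidirectional fit versus DMSO baseline.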
# [20] = molecular target: X-box-binding protein 1 (Homo sapiens) (UniProt P17861); assay: ATG_Xbp1_CIS: Attagene CIS-FACTORIAL HepG2 Assay for human X-box Binding Protein 1 (XBP1) (AID 2282972); conditions: HepG2 XBP1 cis-element reporter, Attagene multiplex; actives raise or lower the signal
# Sequence of X-box-binding protein 1 (Homo sapiens) (P17861 whole entry, looked up, the tested form may be a part): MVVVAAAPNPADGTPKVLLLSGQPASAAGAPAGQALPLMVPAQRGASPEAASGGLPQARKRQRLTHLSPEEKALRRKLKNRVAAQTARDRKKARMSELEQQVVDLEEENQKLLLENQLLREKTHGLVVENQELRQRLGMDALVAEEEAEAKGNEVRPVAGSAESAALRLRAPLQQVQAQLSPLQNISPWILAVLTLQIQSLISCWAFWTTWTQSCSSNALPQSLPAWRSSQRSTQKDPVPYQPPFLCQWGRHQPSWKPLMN
# Outline: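 Fluorescence-labelled cDNA fragments from reporter transcripts, separated by capillary electrophoresis, give the signal. Source: HepG2 cells transfected with promoter-driven reporter units, harvested 24 h post-dose. DMSO served as reference for bidirectional curve fitting.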
# Sequence of E-selectin (Homo sapiens) (P16581 whole entry, looked up): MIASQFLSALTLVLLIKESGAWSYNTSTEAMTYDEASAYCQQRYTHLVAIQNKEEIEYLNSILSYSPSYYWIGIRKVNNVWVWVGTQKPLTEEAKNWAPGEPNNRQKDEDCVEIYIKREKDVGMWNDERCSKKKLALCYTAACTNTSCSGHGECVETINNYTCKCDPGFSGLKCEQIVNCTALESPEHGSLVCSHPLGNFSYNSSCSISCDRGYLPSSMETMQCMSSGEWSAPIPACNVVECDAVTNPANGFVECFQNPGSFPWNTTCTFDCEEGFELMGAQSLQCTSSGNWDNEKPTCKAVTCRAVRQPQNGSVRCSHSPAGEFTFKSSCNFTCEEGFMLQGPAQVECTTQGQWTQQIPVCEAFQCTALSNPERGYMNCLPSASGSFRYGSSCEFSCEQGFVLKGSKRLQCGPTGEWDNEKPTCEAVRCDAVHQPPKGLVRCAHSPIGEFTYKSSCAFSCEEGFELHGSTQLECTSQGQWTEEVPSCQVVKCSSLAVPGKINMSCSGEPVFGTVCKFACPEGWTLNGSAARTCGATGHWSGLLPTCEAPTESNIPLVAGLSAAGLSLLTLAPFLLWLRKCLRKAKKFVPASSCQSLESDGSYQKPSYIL
smiles,measurement,setting,value
CCCCC(CC)COC(=O)C=Cc1ccc(OC)cc1 (centres undefined),AC50,[1],33.3 µM (active) and 38.7 µM (active)
same,outcome,[2],inactive
same,AC50,[3],5.26 µM (active) and 3.42 µM (active)
same,outcome,[4],inactive
same,outcome,[5],inactive
same,AC50,[6],6.67 µM (active)
same,outcome,[6],inactive
same,outcome,[7],inactive
same,AC50,[8],9.77 µM (active) and 7.79 µM (active)
same,outcome,[9],inactive
same,outcome,[10],inactive
same,AC50,[11],20 µM (active)
same,outcome,[11],inactive
same,AC50,[12],13.2 µM (active)
same,outcome,[12],inactive
same,AC50,[13],32.3 µM (active)
same,outcome,[13],inactive
same,outcome,[14],inactive
same,AC50,[15],32 µM (active) and 14.8 µM (active)
same,AC50,[16],26.3 µM (active) and 18.6 µM (active)
same,AC50,[17],36.1 µM (active)
same,outcome,[17],inactive
OC(C(F)(F)F)(C(F)(F)F)C(O)(C(F)(F)F)C(F)(F)F,AC50,[1],22.1 µM (active) and 21.4 µM (active)
same,AC50,[2],48.2 µM (active) and 45.4 µM (active)
same,AC50,[3],24.3 µM (active) and 30 µM (active)
same,AC50,[4],28.8 µM (active) and 32.2 µM (active)
same,AC50,[5],41.2 µM (active)
same,outcome,[5],inactive
same,outcome,[6],inactive
same,AC50,[7],19.3 µM (active) and 22.6 µM (active)
same,AC50,[8],41.9 µM (active) and 23.6 µM (active)
same,AC50,[9],5.95 µM (active)
same,outcome,[9],inactive
same,AC50,[10],13.2 µM (active) and 12.3 µM (active)
same,AC50,[11],29.8 µM (active) and 21.6 µM (active)
same,AC50,[12],24.4 µM (active) and 51.9 µM (active)
same,AC50,[13],23.9 µM (active) and 23.3 µM (active)
same,AC50,[14],7.65 µM (active) and 6.88 µM (active)
same,AC50,[15],22 µM (active) and 21.7 µM (active)
same,AC50,[16],18.5 µM (active) and 17.7 µM (active)
same,outcome,[17],inactive
C1CN(CCOCCN2CCOCC2)CCO1,outcome,[1],inactive
same,outcome,[2],inactive
same,outcome,[3],inactive
same,outcome,[4],inactive
same,outcome,[5],inactive
same,outcome,[6],inactive
same,outcome,[7],inactive
same,outcome,[8],inactive
same,outcome,[9],inactive
same,outcome,[10],inactive
same,outcome,[11],inactive
same,outcome,[12],inactive
same,outcome,[13],inactive
same,outcome,[14],inactive
same,outcome,[15],inactive
same,outcome,[16],inactive
same,outcome,[17],inactive
CCCCCCOC(=O)CCCCCCCC(=O)OCCCCCC,outcome,[18],inactive
CCC[Si](OC(C)=O)(OC(C)=O)OC(C)=O,outcome,[1],inactive
same,outcome,[2],inactive
same,outcome,[3],inactive
same,outcome,[4],inactive
same,outcome,[5],inactive
same,outcome,[6],inactive
same,AC50,[7],3.83 µM (active)
same,outcome,[7],inactive
same,outcome,[8],inactive
same,outcome,[9],inactive
same,outcome,[10],inactive
same,outcome,[11],inactive
same,outcome,[12],inactive
same,outcome,[13],inactive
same,outcome,[14],inactive
same,outcome,[15],inactive
same,outcome,[16],inactive
same,outcome,[17],inactive
C[Si](C)(C)O[Si](C)(C)O[Si](C)(C)C,outcome,[19],inactive
same,outcome,[18],inactive
same,outcome,[20],inactive
CCCC[N+]1(C)CCCC1,outcome,[19],inactive
same,outcome,[18],inactive
same,outcome,[20],inactive
CC/C=C\CCO,AC50,[19],29.3 µM (active)
same,outcome,[18],inactive
Cc1c(C(N)=O)cc([N+](=O)[O-])cc1[N+](=O)[O-],outcome,[1],inactive
same,AC50,[2],27.8 µM (active)
same,outcome,[2],inactive
same,outcome,[3],inactive
same,outcome,[4],inactive
same,outcome,[5],inactive
same,outcome,[6],inactive
same,outcome,[7],inactive
same,outcome,[8],inactive
same,outcome,[9],inactive
same,outcome,[10],inactive
same,outcome,[11],inactive
same,outcome,[12],inactive
same,outcome,[13],inactive
same,outcome,[14],inactive
same,outcome,[15],inactive
same,outcome,[16],inactive
same,outcome,[17],inactive
COc1cc(CNC(=O)CCCC/C=C/C(C)C)ccc1O,outcome,[1],inactive
same,outcome,[2],inactive
same,outcome,[3],inactive
same,outcome,[4],inactive
same,outcome,[5],inactive
same,outcome,[6],inactive
same,outcome,[7],inactive
same,outcome,[8],inactive
same,outcome,[9],inactive
same,AC50,[10],384 nM (active)
same,outcome,[10],inactive
same,outcome,[11],inactive
same,outcome,[12],inactive
same,outcome,[13],inactive
same,AC50,[14],4.62 µM (active) and 2.9 µM (active)
same,outcome,[15],inactive
same,AC50,[16],27.1 µM (active)
same,outcome,[16],inactive
same,outcome,[17],inactive
F[B-](F)(F)F,outcome,[19],inactive
same,outcome,[18],inactive
same,outcome,[20],inactive
CN(C)N=Nc1ccccc1,AC50,[19],48.3 µM (active)
same,outcome,[20],inactive
CCCc1c(OCCCCc2nn[nH]n2)ccc(C(C)=O)c1O,AC50,[19],27.4 µM (active)
same,outcome,[20],inactive
